Holding throughout (type): functional
For assay [1], the system named is Plasmodium falciparum. As to the kind of experiment: GSK_TCMDC: Inhibition of Plasmodium falciparum 3D7 in whole red blood cells, using parasite LDH activity as an index of growth. Test compounds present at 2uM.
For assay [2], the system named is Plasmodium falciparum. As to the kind of experiment: GSK_TCMDC: Inhibition of Plasmodium falciparum Dd2 in whole red blood cells, using parasite LDH activity as an index of growth. Test compounds present at 2uM.
In another assay the test system is HepG2. As to the kind of experiment: GSK_TCMDC: Percent inhibition of human HepG2 cell line. Test compounds present at 10uM.

This is an account of results in ChEMBL document CHEMBL1157539, “Thousands of chemical starting points for antimalarial lead identification” (Nature, 2010).

Take `Cc1nc(-c2cccc(Nc3nccc(NCC(O)c4ccccc4C)n3)c2)cs1` (stereo unspecified): the Inhibition in the assay on Plasmodium falciparum [1] was 92%; in the assay on Plasmodium falciparum [2], 14%; with HepG2 it was 38%.
As for `COc1ccc(-c2cc(C(=O)N3CCc4ccccc43)c3ccccc3n2)cc1OC`, the Inhibition with Plasmodium falciparum [1] was 85%; in the assay with Plasmodium falciparum [2] it was 48%; with HepG2 it was 5%.
Taken in the same sequence, the figures for `CO/C(=C\C=C\c1cc2cc(Cl)c(Cl)cc2[nH]1)C(=O)Nc1ccc(NCCN(C)C)nc1.Cl` were 93%, 56% and 27%.
For `COc1cc(F)c2ncc(Cl)c(CCN3CCC(NCc4ccc5c(n4)NC(=O)CO5)CC3)c2c1.Cl` the same measures were 89%, 19% and 20%.
Taken in the same sequence, the figures for `C[C@H](NC(=O)c1c(CN2CCC(NC(=O)CC(C)(C)C)CC2)c(-c2cccs2)nc2ccccc12)C1CCCCC1` were 91%, 70% and 0%.
In the case of `COc1ccc(-c2cccc(NC(=O)c3cccc(Cl)c3)c2)cc1CN1CCC(O)CC1.O=C(O)C(F)(F)F`, the figures for the Inhibition in the assay on Plasmodium falciparum [1], in the assay on Plasmodium falciparum [2] and in the assay on HepG2 were 98%, 16% and 38%, respectively.
For `N=C(N)NC(=O)Nc1cc(Cl)c(Cl)c(Cl)c1` the same measures were 100%, 100% and 0%.
For the molecule `CN1CCN(CCCCCNc2c3ccccc3nc3ccccc23)CC1.Cl`, the Inhibition came to 99% with Plasmodium falciparum [1], 0% in the assay on Plasmodium falciparum [2] and 57% in the assay with HepG2.
Taken in the same sequence, the figures for `Cl.O=c1cc(NCCCNCc2sc(Br)c(Br)c2Br)[nH]c2ccccc12` were 90%, 38% and 0%.
Taken in the same sequence, the figures for `Br.Oc1ccc(CCNCCCCCCNCCc2ccc(Cl)c(Cl)c2)cc1O` were 100%, 2% and 21%.
Taken in the same sequence, the figures for `CN1CCN(c2ccc(Nc3ncc(C#N)c(Nc4ccccc4C(N)=O)n3)cc2)CC1.Cl` were 92%, 93% and 43%.
For `CCN(CC)CCCNc1ncc2c(-c3ccc(NC(=O)Nc4cc(C(F)(F)F)ccc4F)c(F)c3)nn(C)c2n1.O=C(O)C(F)(F)F`, the Inhibition in the assay with Plasmodium falciparum [1] is listed as 94%; with Plasmodium falciparum [2] it was 68%; in the assay with HepG2, 100%.
Turning to `CC(=O)c1ccc(N2C(=O)C3C(Cc4ccc(OC(C)(C)C)cc4)NC4(C(=O)N(Cc5ccc(C(C)(C)C)cc5)c5ccccc54)C3C2=O)cc1` (stereo unspecified), the Inhibition is recorded as 86% with Plasmodium falciparum [1], 81% in the assay with Plasmodium falciparum [2] and 13% in the assay on HepG2.
In the case of `CCCCNC[C@@H](O)[C@H](Cc1ccccc1)NC(=O)c1cc2c3c(c1)c(CC)cn3CCS(=O)(=O)N2C.O=CO`, the values for the Inhibition in the assay on Plasmodium falciparum [1], with Plasmodium falciparum [2] and in the assay with HepG2 were 99%, 98% and 0%, respectively.
On to `CCNc1cc(-c2cccc(OC)c2)nc(Nc2ccc(F)cc2)n1`, for which the Inhibition was determined as 87% in the assay with Plasmodium falciparum [1], 23% with Plasmodium falciparum [2] and 11% in the assay on HepG2.
Taken in the same sequence, the figures for `CN(C)c1ccc2nc(N)nc(N)c2c1Cl.Cl` were 98%, 0% and 68%.
Consider `CC(Oc1ccc(Cl)cc1)C(=O)NCCC1CCN(CCCCCNC(=O)/C=C/c2ccc(Cl)c(Cl)c2)CC1` (stereo unspecified), for which the Inhibition was 89% in the assay on Plasmodium falciparum [1], 20% in the assay on Plasmodium falciparum [2] and 48% with HepG2.
Consider `COc1ccc2nc(N)nc(C)c2c1`, for which the Inhibition in the assay with Plasmodium falciparum [1] was found to be 90%; in the assay on Plasmodium falciparum [2], 1%; with HepG2 it was 5%.
For `CS(=O)(=O)CCNCc1cccc(-c2ccc3c(Nc4ccc(Oc5ccccc5)cc4)ccnc3c2)c1` the same measures were 100%, 96% and 18%.
Taken in the same sequence, the figures for `CCOC(=O)c1c(CN(CC)CC)n(-c2ccccc2)c2cc(Br)c(O)cc12` were 93%, 46% and 14%.
On to `O=C(NC1CCC(N2CCC(c3ccccc3C(F)(F)F)CC2)CC1)c1cc2ccccc2[nH]1` (stereo unspecified), for which the results for the Inhibition in the assay on Plasmodium falciparum [1], in the assay on Plasmodium falciparum [2] and in the assay with HepG2 were 100%, 98% and 80%, respectively.
Taken in the same sequence, the figures for `O=C(NC1CCN(Cc2ccccc2)CC1)c1ccc(-c2nc3cc4ccccc4cc3[nH]2)s1` were 99%, 25% and 13%.
For `Nc1c2c(nc3ccc(Oc4ccc(Cl)cc4)cc13)CCCC2` the same measures were 100%, 65% and 42%.
`Cc1cc(N[C@@H](Cc2ccccc2)C(=O)NCc2cccc(F)c2)nc(NCCc2ccccc2)n1.O=C(O)C(F)(F)F`: the results for the Inhibition in the assay on Plasmodium falciparum [1], in the assay with Plasmodium falciparum [2] and in the assay with HepG2 were 100%, 73% and 7%, respectively.
For the molecule `COc1cc(C=CC(=O)N2CCC3(CC2)CC(=O)c2ccccc2O3)cc(OC)c1OC`, the Inhibition in the assay with Plasmodium falciparum [1] came out at 88%; in the assay on Plasmodium falciparum [2] it was 66%; in the assay on HepG2, 7%.
Taken in the same sequence, the figures for `Cc1c(Cl)cccc1S(=O)(=O)N1CCCCC(c2ccc(C(F)(F)F)cc2)=N1` were 86%, 91% and 15%.
Taken in the same sequence, the figures for `Cn1cnc2c(Nc3ccncc3)nc(-c3ccc4ccccc4c3)nc21` were 96%, 66% and 55%.
Taken in the same sequence, the figures for `O=C(/C=C/c1ccc(Cl)cc1)NCCCCCN1CCCN(C(=O)Nc2ccc(Cl)c(C(F)(F)F)c2)CC1` were 95%, 1% and 54%.
For the molecule `CC(=O)c1ccc(-n2ccnc2)cc1`, the Inhibition in the assay on Plasmodium falciparum [1] came to 92%; in the assay with Plasmodium falciparum [2] it was 0%; with HepG2, 0%.
Turning to `CCC(CO)NCC(O)Cn1c2ccc(Br)cc2c2cc(Br)ccc21` (stereo unspecified), the Inhibition worked out at 100% with Plasmodium falciparum [1], 87% in the assay on Plasmodium falciparum [2] and 18% in the assay on HepG2.
For `CCCCCCCOc1ccc(NC(=O)Nc2ccc(Cn3ncc(N4CCCNCC4)c(Cl)c3=O)cc2)cc1.O=C(O)C(F)(F)F` the same measures were 87%, 28% and 60%.
For `Cc1ccc(CN2CCCN(Cc3cccc(C(=O)Nc4ccc(C(C)(C)C)cc4)c3)CC2)s1.O=C(O)C(F)(F)F` the same measures were 85%, 4% and 31%.

One may read the Inhibition as the share of the control response that was lost under treatment.
